Among all 1,500 compounds or so, about 1,400 (93%) were called active. The rule behind the calls is not given here. The set was probably picked from earlier hits. Not all results are given here. Results with a measured potency or affinity are listed apart.

The results in this text go back to PubChem BioAssay AID1047 (SRMLSC, 2008).

This test is described as follows: viability of PTEN-deleted HCT116 cells – cell-based, HCT116 PTEN knockout, dose response (AID 1047). Conditions: CellTiter-Glo, 60 h; series mostly up to 30 µM. On the technique in general: In ATP-based viability assays light output follows the ATP content of the culture.
For `CCCNC(=O)OC[C@H]1O[C@H](CCO/N=C/[C@@H](NS(=O)(=O)c2ccc(C)cc2)[C@H](C)/C=C/CC(=O)OC)C=C[C@@H]1Oc1ccc(OC)cc1`, the outcome was inactive.
As to `Cc1nn(C(=O)N2CCOCC2)c(C)c1C`, the call was inactive.
As to `CCN1CCN(Cc2ccc(OCc3ccccc3)cc2)CC1`, the compound was classed as inactive.
Regarding `O=C(Nc1cccc(C(F)(F)F)c1)/C(=C\c1ccco1)NC(=O)c1cccs1`, the call was inactive.
Regarding `CSc1n[nH]c(NCc2cccs2)n1`, the outcome was inactive.
In the case of `Nc1nnc(SCc2ccc(Cl)cc2)s1`, the call was inactive.
On to `COC(=O)c1cc(OC)c(OC)cc1NC(=O)c1ccccc1`, for which the result was inactive.
Turning to `C=CCNC(=O)c1ccccc1NC(=O)c1ccccc1C`, the compound was called inactive.
In the case of `CN1CCN(c2nc(N3CCN(c4ccccc4)CC3)ncc2F)CC1`, the call was inactive.
With `O=C(c1ccc2c(=O)n(CC3CCCO3)c(=S)[nH]c2c1)N1CCN(c2ccccc2)CC1` (stereo not given), the outcome was inactive.
Then `Cc1ccc(CNc2ccc(O)cc2)cc1`, with “inactive”.
`OC1(c2cccc(C(F)(F)F)c2)CCN(c2ccc(-c3ccccc3)nn2)CC1`: the compound was called inactive.
For the compound `COc1cc2c(cc1OC)C1(Nc3c-2c(C)nn3-c2ccccc2)C(=O)Nc2ccccc21` (stereo not given), the outcome was inactive.
With `CCOc1ccccc1NC(=O)Cn1cnc2c(nnn2-c2cccc(OC)c2)c1=O`, the compound was called inactive.
In the case of `O=C(COc1ccc(/C=N/NC(=O)c2cc3ccccc3o2)cc1Cl)Nc1ccccc1`, the compound was classed as inactive.
As to `O=C(NCc1ccc2c(c1)OCO2)c1ccc2c(c1)C(=O)N(CC1CCCO1)C2=O` (stereo not given), the outcome was inactive.
As to `CCOC(=O)C1=C(C)NC(=S)N(C(C)=O)C1c1ccc(Cl)cc1` (stereo not given), the outcome was inactive.
Consider `CCC(Sc1nc2sc(C(=O)OC)c(C)c2c(=O)n1N)C(=O)N(CC)CC` (stereo not given), for which the result was inactive.
With `N#CC(c1ccc(Cl)nn1)c1ccc(Cl)cc1Cl` (stereo not given), the call was inactive.
As for `COc1ccc(CCN2C(=O)CN(Cc3ccccc3)CC2=O)cc1OC`, the call was inactive.
Turning to `CC(=O)c1c(C)nc(-c2ccc(Cl)cc2Cl)n1O`, the compound was classed as inactive.
Take `CCOC(=O)Nc1ccc(C)cc1Br`: the compound was called inactive.
Take `Cc1cc2ncn(C(=O)N3CCC(C)CC3)c2cc1C`: the call was inactive.
With `Cc1cc(NC(=O)CSc2nc(-c3cccnc3)ccc2C#N)no1`, the call was inactive.
As to `O=C(CSc1nnc(-c2ccccc2Cl)o1)Oc1ccc(Br)cc1`, the compound was called inactive.
As for `Cc1cccc(CS(=O)(=O)c2nnc([C@H](Cc3ccccc3)NC(=O)OC(C)(C)C)o2)c1`, the outcome was inactive.
As for `O=C(Nc1cccc(C(F)(F)F)c1)C12CC3CC(CC(C3)C1)C2`, the call was inactive.
On to `Cc1cc(NC(=O)CN2CCN(c3ccc(O)cc3)CC2)no1`, for which the compound was classed as inactive.
`Cc1ccc(C(=O)c2coc3c2C(=O)C(=O)c2ccccc2-3)cc1`: the outcome was inactive.
`COCCN1C(=O)c2oc3ccccc3c(=O)c2C1c1ccc(OC)c(OC)c1` (stereo not given): the compound was classed as inactive.
